Inconclusive results are not listed. Calls of active or inactive are those of the source. The call rests on the fitted dose curve; in most records, active means well fitted curve in the direction sought with a large enough effect; inconclusive means small, poorly fitted or top-dose-only effect, or effect the other way, or another doubt; inactive means no such curve, though single readings can be large or run the other way.
Target: Amyloid-beta precursor protein (Homo sapiens) (UniProt P05067)
Experiment: Assay for Inhibitors of the fibrillization of the Beta-Amyloid Protein Fragment, A-beta 1-42
Details: A-beta 1-42 fibrillization, ThT fluorescence, 4 h; series mostly up to 80 µM
Description: NIH Molecular Libraries Probe Production Network [MLPCN] NIH Chemical Genomics Center [NCGC] MLPCN Grant: X01 MH083262-01 Assay Provider: Carlo Ballatore, University of Pennsylvania NCGC Assay Overview: The microtubule-associated protein tau is an abundant protein in the axons of neurons that stabilizes microtubules. With its ability to modulate microtubule dynamics, tau contributes directly or indirectly, to key structural and regulatory cellular functions. Particularly important is the influence tau exerts on axonal transport, which allows signaling molecules, trophic factors and other essential cellular constituents to travel along the axons. Under pathological conditions, tau becomes sequestered into insoluble aggregates called neurofibrillary tangles. This phenomenon is believed to have pathological consequences by promoting axonal transport deficits that ultimately lead to synaptic dysfunction and neuronal loss. Beta-amyloid protein undergoes a similar type of aggregation as tau and is implicated in the pathology of Alzheimer's disease. To examine the selectivity of tau fibrillization inhibitors, compounds were tested in an in vitro assay for fibrillization of the beta-amyloid fragment, A-beta 1-42. Crystal, A. S., Giasson, B. I., Crowe, A., Kung, M. P., Zhuang, Z. P., Trojanowski, J. Q., and Lee, V. M. Y. (2003) Journal of Neurochemistry 86, 1359-1368.
NCGC Assay Protocol Summary: Synthetic A-beta 1-42 aliquots were reconstituted to 2 mg/ml in DMSO and then diluted to 15 uM in 25 mM Tris, pH 7.0 buffer to which test compound was added at 50 uM final concentration, or at several concentrations ranging from 0.16-40 uM. The reaction mixtures were dispensed at 25 ul/well into a 384-well plate and then incubated at 37 C for 4 hrs. Upon completion of the reaction, 25 ul of 25 uM ThT was added to each well followed by ThT fluorescence readings as described above for K18PL.

Sequence of Amyloid-beta precursor protein (Homo sapiens) (P05067 whole entry, looked up, the tested form may be a part): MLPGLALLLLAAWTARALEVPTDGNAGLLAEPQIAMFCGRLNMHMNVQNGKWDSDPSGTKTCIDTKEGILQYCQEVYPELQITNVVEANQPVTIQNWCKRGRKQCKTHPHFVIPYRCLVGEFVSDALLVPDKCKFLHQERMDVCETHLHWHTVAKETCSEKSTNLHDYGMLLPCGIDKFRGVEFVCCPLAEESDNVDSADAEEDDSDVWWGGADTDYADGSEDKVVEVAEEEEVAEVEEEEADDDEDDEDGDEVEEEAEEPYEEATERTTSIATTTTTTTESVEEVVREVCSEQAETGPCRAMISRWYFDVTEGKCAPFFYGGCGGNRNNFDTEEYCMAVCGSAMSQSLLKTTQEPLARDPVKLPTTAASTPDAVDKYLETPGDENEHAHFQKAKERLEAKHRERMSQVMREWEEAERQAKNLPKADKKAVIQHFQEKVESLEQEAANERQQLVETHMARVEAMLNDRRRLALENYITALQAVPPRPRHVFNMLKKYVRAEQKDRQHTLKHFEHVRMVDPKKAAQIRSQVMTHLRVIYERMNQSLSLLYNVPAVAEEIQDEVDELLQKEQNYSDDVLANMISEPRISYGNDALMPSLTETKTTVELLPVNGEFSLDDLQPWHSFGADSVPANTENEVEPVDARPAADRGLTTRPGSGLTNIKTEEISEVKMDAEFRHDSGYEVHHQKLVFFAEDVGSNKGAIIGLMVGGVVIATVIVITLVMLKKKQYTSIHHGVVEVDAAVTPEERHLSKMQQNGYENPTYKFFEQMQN

outcome, inactive:
CCOC(=O)c1nn(-c2ccc(C)c(C)c2)c(=O)c2c(N)scc12
O=S(=O)(c1ccc2c(c1)OCCO2)N1CCN(c2nc(-c3ccccc3)nc3ccccc23)CC1
NC(=O)c1nn(-c2ccccc2)c(=O)c2c(N)scc12
Nc1nn(-c2ccccc2)c(=O)c2c(N)scc12
Nc1scc2c(C(=O)N3CCOCC3)nn(-c3ccccc3)c(=O)c12
CCOC(=O)c1ccc(-n2nc(C(=O)OCC)c3csc(N)c3c2=O)cc1
Nc1scc2c(CO)nn(-c3ccccc3)c(=O)c12
COc1ccc(NC(=O)CSc2nnc(CCC(=O)Nc3ccc(C)c(Cl)c3)n2C)cc1
CCOC(=O)c1nn(-c2ccccc2F)c(=O)c2c(N)scc12
CCOC(=O)c1nn(-c2ccccc2)c(=O)c2c(N)scc12
Cc1ccc(S(=O)(=O)N2CCN(c3nc(-c4ccccc4)nc4ccccc34)CC2)cc1
COc1ccc(-n2nc(C(=O)O)c3csc(N)c3c2=O)cc1
CC(=O)Nc1sc(C)c2cnn(-c3ccccc3)c(=O)c12

Reference: PubChem BioAssay AID1712 (National Center for Advancing Translational Sciences (NCATS), 2009)
